Results published in PubChem BioAssay (NCI).
The panel holds about 79,000 compounds, 15% with a hit somewhere; the sample as a whole holds those more often. A number with no mark means an inactive call. Calls of active or inactive are those of the source. Rule as the data show it: active = growth inhibition above about 70%; inactive = the rest.

Key:
[1] = NCI Yeast Anticancer Drug Screen. Data for the rad50 strain (AID 155);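 also: 0% = growth of vehicle-only cultures of the same strain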; details: S. cerevisiae rad50 strain growth inhibition, hits give high values
Procedure, shortened: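 Cells are treated with compound, grown, and their growth is then scored against vehicle-only cultures of the same repair-deficient yeast strain.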

[2] = NCI Yeast Anticancer Drug Screen. Data for the mec2-1 strain (AID 157); details: S. cerevisiae mec2-1 strain, hits give high values
Procedure, shortened: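 Yeast mec2-1 mutant treated with compound. Readout: growth inhibition vs vehicle controls.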

[3] = NCI Yeast Anticancer Drug Screen. Data for the sgs1 mgt1 strain (AID 161);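 also: 0% = growth of cultures given vehicle only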; details: S. cerevisiae sgs1 mgt1 strain, hits give high values
Procedure, shortened: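 Genetically altered yeast, compound exposure, growth inhibition relative to vehicle.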

[4] = NCI Yeast Anticancer Drug Screen. Data for the cln2 rad14 strain (AID 165);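 also: 0% = growth equal to vehicle treated cultures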; details: S. cerevisiae cln2 rad14 strain, hits give high values
Procedure, shortened: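 cln2 rad14 yeast strain; compound exposure; growth inhibition read vs vehicle controls.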

[5] = NCI Yeast Anticancer Drug Screen. Data for the bub3 strain (AID 167); details: S. cerevisiae bub3 mutant strain, hits give high values
Procedure, shortened: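 Part of a panel of yeast mutants defective in DNA damage repair or cell cycle regulation. Each strain is grown with compound, and inhibition is calculated relative to solvent-treated cultures.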

[6] = NCI Yeast Anticancer Drug Screen. Data for the mlh1 rad18 strain (AID 175); details: S. cerevisiae mlh1 rad18 strain growth inhibition, hits give high values
Procedure, shortened: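 Yeast w/ defined DNA-repair lesions; compound exposure; growth vs vehicle controls → % inhibition.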

[7] = at 5.0 µM (retest, dose inferred, filed as 0.5)
[8] = at 50.0 µM (retest, dose inferred, filed as 5.0)

SMILES	growth inhibition [1, 7]	growth inhibition [1, 8]	growth inhibition ([1]; at 50.0 µM)	growth inhibition [2, 7]	growth inhibition [2, 8]	growth inhibition ([2]; at 50.0 µM)	growth inhibition [3, 7]	growth inhibition [3, 8]	growth inhibition ([3]; at 50.0 µM)	growth inhibition [4, 7]	growth inhibition [4, 8]	growth inhibition ([4]; at 50.0 µM)	growth inhibition [5, 7]	growth inhibition [5, 8]	growth inhibition ([5]; at 50.0 µM)	growth inhibition [6, 7]	growth inhibition [6, 8]	growth inhibition ([6]; at 50.0 µM)
O=[N+]([O-])c1cccc(Cl)c1C(Nc1nncs1)Nc1nncs1	7%	60%	55.5%	7%	41%	27.7%	10%	67%	73.9% (active)	-1%	20%	26.6%	-2%	22%	33.8%	3%	82% (active)	68.3%
O=S(=O)(CCCCl)SCCCCl	11%	99% (active)	99.4% (active)	15%	99% (active)	99.5% (active)	18%	100% (active)	99.5% (active)	23%	99% (active)	99.7% (active)	22%	100% (active)	99.7% (active)	19%	99% (active)	99.5% (active)
C#CCN(N=O)C(=O)NCCCC(NC(C)=O)C(=O)NCc1ccccc1 (configuration not stated)	-4%	19%	78.9% (active)	-26%	-10%	-5.35%	3%	36%	43.6%	-8%	12%	27.1%	6%	26%	-13.6%	-2%	42%	25.8%
O=S(c1ccccc1)c1c(Cl)c(Cl)nc(Cl)c1Cl (configuration not stated)	97% (active)	99% (active)	99.2% (active)	99% (active)	99% (active)	99.6% (active)	99% (active)	99% (active)	99.5% (active)	95% (active)	99% (active)	99.6% (active)	98% (active)	99% (active)	99.5% (active)	99% (active)	99% (active)	99.5% (active)
Cn1cnc([N+](=O)[O-])c1S	2%	1%	-4.8%	-2%	9%	16.2%	0%	-2%	8.45%	-5%	13%	44%	0%	3%	-0.8%	1%	9%	21.6%
COC(=O)n1c(C[P+](c2ccccc2)(c2ccccc2)c2ccccc2)cc2ccccc21	89% (active)	100% (active)	99.2% (active)	90% (active)	100% (active)	99.6% (active)	79% (active)	99% (active)	99.5% (active)	91% (active)	99% (active)	98.1% (active)	95% (active)	100% (active)	99.4% (active)	90% (active)	99% (active)	99% (active)
CCc1ccccc1NC1=C(Cl)C(=O)c2ccccc2C1=O	99% (active)	98% (active)	-1.85%	100% (active)	99% (active)	10.8%	100% (active)	99% (active)	1.85%	77% (active)	99% (active)	-20.3%	99% (active)	99% (active)	-0.2%	99% (active)	98% (active)	10%
CCOC(=O)/C(=C\n1c(=O)sc2ccccc21)C(=O)c1ccccc1	18%	24%	24.6%	19%	55%	50.5%	27%	64%	74.8% (active)	22%	26%	19.5%	21%	57%	7.95%	20%	41%	36.2%
COC1OC(CO)C(O)C(OC(=O)c2ccc([N+](=O)[O-])cc2)C1OS(=O)(=O)c1ccc(C)cc1 (configuration not stated)	2%	0%	31.8%	-1%	7%	-0.1%	-1%	0%	18.7%	-1%	-1%	-2.5%	2%	-2%	-0.2%	27%	7%	10.6%
Nc1cc(Br)c2cccnc2c1O	81% (active)	98% (active)	97.2% (active)	44%	98% (active)	94.7% (active)	67%	98% (active)	98% (active)	28%	98% (active)	94.2% (active)	35%	98% (active)	93.7% (active)	86% (active)	98% (active)	95.7% (active)
Oc1cc(Br)cc2cc(Br)cnc12	92% (active)	98% (active)	84.4% (active)	89% (active)	98% (active)	89.5% (active)	95% (active)	98% (active)	80.5% (active)	96% (active)	96% (active)	84.8% (active)	92% (active)	97% (active)	85.5% (active)	96% (active)	98% (active)	78.3% (active)
O=[N+]([O-])c1ccc(CC(c2ccc([N+](=O)[O-])cc2)(c2ccc([N+](=O)[O-])cc2)c2ccc([N+](=O)[O-])cc2)cc1	2%	-3%	5.05%	1%	1%	12.6%	1%	-16%	-19.3%	5%	-20%	8.7%	5%	4%	41%	0%	1%	26.9%
CN(C)/N=C\C1CC=CCC1 (configuration not stated)	-148%	-148%	25.2%	-46%	-51%	5.35%	-58%	-61%	30.9%	-58%	-70%	82.9% (active)	-71%	-80%	21.8%	-141%	-120%	38%
COC(=O)/N=C/CCC(O)NC(=O)OC (configuration not stated)	1%	1%	40.3%	-20%	2%	1.85%	2%	-2%	-3.15%	-1%	3%	46.5%	-2%	-3%	-18.8%	-9%	4%	11.7%
CN(C)CC(C)(C)C(/C=C/c1ccccc1)=N\Nc1ccccc1	3%	61%	98.1% (active)	0%	68%	90.2% (active)	12%	72% (active)	97.8% (active)	6%	47%	97.3% (active)	1%	91% (active)	98.6% (active)	2%	76% (active)	98.3% (active)
Cc1ccc(NC(=S)SCc2ccc3c(c2)OCO3)cc1Cl	19%	96% (active)	98.9% (active)	15%	99% (active)	99.5% (active)	16%	98% (active)	99% (active)	-7%	97% (active)	98.8% (active)	15%	99% (active)	99.2% (active)	39%	97% (active)	99.2% (active)
C1CNC(CCNCCSCCNCCC2=NCCN2)=N1	10%	90% (active)	95.1% (active)	1%	75% (active)	84.2% (active)	5%	87% (active)	91.9% (active)	5%	72% (active)	83.2% (active)	-2%	89% (active)	93.5% (active)	1%	91% (active)	94.3% (active)
Nc1nc2ccccc2cc1C(=O)O	-162%	-150%	-2.25%	-49%	-47%	19.3%	-61%	-55%	-7.95%	-54%	-48%	63.5%	-69%	-70%	12.5%	-140%	-107%	3.9%
CCCCCCCCCCCCCCCCCCOC(=O)C(N)Cc1ccccc1 (configuration not stated)	-1%	-9%	-7.3%	-2%	-5%	10.1%	0%	-6%	11.1%	-6%	-4%	-7.75%	-2%	-3%	-5.85%	-3%	-8%	5.5%
